Measurements reported in article PMC5540273 (PLoS ONE, 2017).
Values joined by “and” are separate entries in the source; they are usually repeats but may differ in a detail not shown here. Equal entries are not always repeated. Where two headings read alike, the source gives them in different places.

How the values were obtained:
NEK3 = conditions: concentration: 1 μM, replicates: in singlicate, n = 1
NEK4 = conditions: concentration: 1 μM, replicates: in singlicate, n = 1
NEK5 = conditions: concentration: 1 μM, replicates: in singlicate, n = 1
NEK6 = conditions: concentration: 1 μM, replicates: in singlicate, n = 1
NEK7 = conditions: concentration: 1 μM, replicates: in singlicate; n = 1
NEK9 = conditions: concentration: 1 μM, replicates: in singlicate, n = 1
NIK = tested on: T1, NIK; conditions: concentration: 1 μM, replicates: in singlicate, n = 1
T1 construct: gene MAP3K14

NIM1 = tested on: T2, NIM1; conditions: concentration: 1 μM, replicates: in singlicate; n = 1
T2 construct: gene MGC42105

NLK = conditions: concentration: 1 μM, replicates: in singlicate, n = 1
OSR1 = tested on: T3, OSR1; conditions: concentration: 1 μM, replicates: in singlicate, n = 1
T3 construct: gene OXSR1
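Note: KINOMEscan kinase panel screen.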

Row | SMILES | %Inh (NEK3; 1 µM) | %Inh (NEK4; 1 µM) | %Inh (NEK5; 1 µM) | %Inh (NEK6; 1 µM) | %Inh (NEK7) | %Inh (NEK9; 1 µM) | %Inh (NIK; 1 µM) | %Inh (NIM1) | %Inh (NLK; 1 µM) | %Inh (OSR1; 1 µM) | %Inh (NEK3) | %Inh (NEK4) | %Inh (NEK5) | %Inh (NEK6) | %Inh (NEK9) | %Inh (NIK) | %Inh (NLK) | %Inh (OSR1)
1 | COc1ccc(-c2nc3n(c2-c2ccncc2)CCC3)cc1 [SKF-104493] | 19% and 0% | 19% and 0% | 0% and 16% | 5% and 0% | 0% | 0% and 23% | 0% and 6% | 19% | 28% and 64% | 2% and 0% | – | – | – | – | – | – | – | –
2 | N#Cc1ccc(Oc2ccc(Nc3ncnc4cc[nH]c34)cc2Cl)cc1 | – | – | – | – | 13% | – | – | 30% | – | – | 26% | 0% | 0% | 0% | 2% | 0% | 17% | 4%
3 | Cl.Cn1ccc(-c2cccc(Nc3ccnc4cc(-c5nccs5)ccc34)c2)n1 [GW525701] | – | – | – | – | 0% | – | – | 18% | – | – | 17% | 0% | 0% | 0% | 0% | 51% | 6% | 15%
4 | Fc1cccc(COc2ccc(Nc3ncnc4cc[nH]c34)cc2Cl)c1 | – | – | – | – | 9% | – | – | 48% | – | – | 12% | 3% | 16% | 11% | 10% | 9% | 0% | 21%
